Source: PubChem BioAssay (NCI)
Compounds without any hit were thinned out: in the full panel of roughly 83,000, 20% have a hit.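 Method: cells in 96-well plates; compound added at one concentration; 48 h incubation; percent growth measured; values under 10 scored active.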 Values without a mark were called inactive. Activity calls are given as the source filed them.

Experiments:
Assay in all cases: NCI-60 one-dose screen, 48 h (100 = growth as untreated, 0 = no growth, -100 = all killed)
[1] = system: NCI-H23 lung; settings: 10 µM unless noted
[2] = system: NCI-H226 lung; settings: 10 µM unless noted
[3] = system: NCI-H322M lung; settings: 10 µM unless noted
[4] = system: HOP-62 NSCLC; settings: 10 µM unless noted
[5] = system: NCI-H460 lung; settings: 10 µM unless noted
[6] = system: HOP-92 NSCLC; settings: 10 µM unless noted
[7] = system: NCI-H522 lung; settings: 10 µM unless noted
[8] = system: A549/ATCC NSCLC; settings: 10 µM unless noted
[9] = system: 786-0 renal; settings: 10 µM unless noted
[10] = system: COLO 205 colon; settings: 10 µM unless noted
[11] = system: DU-145 prostate; settings: 10 µM unless noted
[12] = system: K-562 leukemia; settings: 10 µM unless noted
[13] = system: MALME-3M melanoma; settings: 10 µM unless noted
[14] = system: MDA-MB-231 breast; settings: 10 µM unless noted
[15] = system: RXF 393 renal; settings: 10 µM unless noted
[16] = system: SF-268 CNS; settings: 10 µM unless noted
[17] = system: SF-295 CNS; settings: 10 µM unless noted
[18] = system: SF-539 CNS; settings: 10 µM unless noted
[19] = system: UACC-257 melanoma; settings: 10 µM
[20] = system: M14 melanoma; settings: 10 µM unless noted

Row | SMILES | growth [1] [%] | growth [2] [%] | growth [3] [%] | growth [4] [%] | growth [5] | growth [6] | growth [7] | growth [8] [%] | growth [9] | growth [10] | growth [11] | growth [12] | growth [13] | growth [14] | growth [15] | growth [16] [%] | growth [17] | growth [18] | growth [19] [%] | growth [20]
1 | CN1C(=O)[C@H]2c3c1cccc3[C@@]13NC(=O)O[C@H]1[C@H](CCC3(C)C)C2(C)C | 103 | 95.2 | 108 | 96 | 105% | 81.9% | 92.6% | 93.7 | 96.6% | 107% | 106% | 82.6% | 110% | 88.6% | 101% | 95.2 | 75% | 98% | 104 | 108%
2 | CN(C)c1ccc(C2CC(c3ccccc3)=NN2/C=C2\SC(=O)NC2=O)cc1 (stereo not given) | 88.7 | 90.4 | 87.4 | 94.5 | 67.2% | 91.5% | 90% | 70.1 | 90.5% | 110% | 57.7% | 100% | 89% | 93.3% | 96.5% | 90.9 | 98% | 76% | 115 | 93.7%
3 | COc1cc(NCCN=C(N)NC(N)=NC(C)C)c2ncccc2c1 | 44.7 | 94.7 | 47.4 | 94.8 | 82.1% | 33.2% | -3.01% (active) | 91.4 | 105% | 20.4% | 103% | 55.5% | -11% (active) | 69.3% | 101% | 45.1 | 108% | 6.08% (active) | 72.1 | 88.6%
4 | CCCOC(=O)C1(O)CCCC1 | 106 | 92.9 | 102 | 109 | 108% | 89.8% | 75% | 105 | 105% | 118% | 123% | 110% | 96.3% | 112% | 103% | 121 | 105% | 88.1% | 103 | 107%
5 | CCC(C)NCC(=O)O (stereo not given) | 108 | 92.6 | 118 | 98.2 | 108% | 109% | 78.7% | 105 | 103% | 107% | 115% | 96.3% | 105% | 111% | 103% | 107 | 92.4% | 92.7% | 112 | 99.3%
6 | COc1ccc(OC)c(-c2ccc(-c3ccccc3N)c3[nH]c4ccccc4c23)c1 | 74.5 | 75.2 | 90.1 | 80.9 | 92.3% | 80.8% | 56.9% | 68.7 | 83.6% | 87.5% | 89.6% | 76.2% | 85% | 74.1% | 98.2% | 79.1 | 99.4% | 93.2% | 85 | 84.6%
7 | COc1ccc(-c2cn[nH]c2-c2cc(OC)c3c(c2)OCO3)cc1 | 18.3 | 47.7 | 15 | 22.1 | 8.74% (active) | 33.4% | -43.9% (active) | 19.8 | 26% | -44.2% (active) | 12.4% | 10.1% | 30.9% | 11% | -31.3% (active) | 37.6 | -10.4% (active) | -28.7% (active) | 66.9 | 16%
8 | COc1cccc(-c2nc3sccn3c2-c2ccnc(NCCNS(=O)(=O)c3ccccc3)n2)c1 | 65.8 | 43.1 | 81.7 | 114 | 62.4% | 62.6% | 49.5% | 64.8 | 56.7% | 34.1% | 65.8% | 36.9% | 66.6% | 63.5% | 64.2% | 62.7 | 63.6% | 79.9% | 81.4 | 35.8%
9 | NCCSC(c1ccccc1)(c1ccccc1)c1ccccc1 | 25.1 | 68.6 | 29.5 | 40.8 | 7.06% (active) | -2.14% (active) | -20.7% (active) | 19.9 | 37.9% | -42.8% (active) | -1.74% (active) | 3.65% (active) | 27.5% | -24.2% (active) | -7.93% (active) | 27.4 | -45.9% (active) | -46.1% (active) | 47.7 | -9.88% (active)
10 | CCC1=C[C@@H]2CN(C1)Cc1c([nH]c3ccccc13)[C@@](C(=O)OC)(c1cc3c(cc1OC)N(C=O)[C@H]1[C@@](O)(C(=O)OC)[C@H](OC(C)=O)[C@]4(CC)[C@@H]5C[C@@H]5CN5CC[C@]31[C@@H]54)C2 | 15.7 | 35.4 | 48.8 | 34 | 6.63% (active) | -16.4% (active) | -0.697% (active) | 11 | 25.8% | -78.5% (active) | -9.76% (active) | 9.35% (active) | 40.4% | -24% (active) | 40.7% | 16.1 | -32.8% (active) | -18.1% (active) | 52.5 | 3.92% (active)
11 | CC(=O)OC[Si](C)(C)c1ccccc1 | 112 | 95.9 | 109 | 110 | 103% | 92.1% | 103% | 95.8 | 96.9% | 117% | 113% | 102% | 110% | 105% | 107% | 103 | 91.6% | 96.2% | 92.3 | 97.8%
12 | O=C(O)C(Cc1ccccc1)N1C(=O)/C(=C/C(Cl)=C/c2ccc([N+](=O)[O-])cc2)SC1=S (stereo not given) | 16.1 | 71.2 | 70.9 | 47.7 | 50.1% | 20% | 0.83% (active) | 81.2 | -31.6% (active) | 17.4% | 35% | 9.61% (active) | 3.53% (active) | 29.5% | -47.1% (active) | 19.2 | 88.8% | 29.6% | 18.1 | -13.7% (active)
13 | COc1cc2nc(SCc3cc(OC)c(OC)c(OC)c3)n(Cc3ccccc3)c(=O)c2cc1OC | 20.5 | 49.7 | 45.4 | 41.4 | 22.3% | 62.7% | -33% (active) | 36.9 | 36.8% | 7.38% (active) | 49.8% | 10.2% | 21.9% | 36% | 4.55% (active) | 37.9 | 19.7% | -6.22% (active) | 63.3 | 14.9%
14 | COc1ccc2c(c1)C(=O)/C(=C/c1ccc(O)cc1)O2 | 93.9 | 78.2 | 86.6 | 90.8 | 91.2% | -40% (active) | -97.9% (active) | 91.8 | 101% | 24.8% | 109% | 59.7% | 71.2% | 78.5% | -59.9% (active) | 97.9 | 98.1% | 80.2% | 86.7 | 93.4%
15 | Cc1cc(-c2ccccc2)c(C)n1Cc1ccc(Cl)cc1 | 65.8 | 71.3 | 68.1 | 55.4 | 20.8% | 54.2% | 37.5% | 33.7 | 47.8% | 38.2% | 86.6% | 13% | 59.4% | 67% | 61.4% | 58.5 | 39.7% | 39.4% | 48.4 | 17.7%
